Compound activity: PubChem BioAssay, several laboratories
Sampled rows, rich in hits. Any-hit rate of the full collection: about 5.3%.
Mot1-301 SUMO: SUMOylation pathway inhibition by Mot1-301 growth rescue | S. cerevisiae Mot1-301 growth rescue, ATP luminescence, 38.5C; percent above DMSO median, 100 means doubled | growth rescue, % at 18.8 µM | hit rate 1% among 320,000 | AID 2716;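 active means every valid replicate shows activation above 250% relative to neutral control wells; inactive means the rest, any valid replicate at or below 250%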
PfM18AAP inh-1: blocks P. falciparum M18 aspartyl aminopeptidase | recombinant PfM18AAP, H-Glu-NHMec fluorogenic cleavage | inhibition, % at 7.35 µM | hit rate 1.2% among 290,000 | AID 1822;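 active means inhibition above the campaign mean inhibition over all tested compounds plus 3 SD, cut at about 28% in these data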
HIF act: HIF pathway transcriptional activation; U2OS HRE-luciferase reporter, luminescence; normalized: DMSO 0%, desferrioxamine 100%; activation, % at 7.5 µM (by protocol); hit rate 0.32% among 300,000;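 active means mean activation of at least 10% of the iron chelator positive control signal, with at least half of replicates also reaching 10%; inconclusive means mean and replicate majority disagree about reaching 10%; inactive means mean and most replicates under 10%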
ALR H2O2 inh: human ALR oxidase inhibition via reduced H2O2. P55789. purified ALR, DTT oxidation, H2O2 HRP-luminol luminescence. inhibition, % (concentration not given with the values). hit rate 3.8% among 290,000. AID 485317;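 active means mean replicate inhibition above about 79%, with every replicate also reaching it, limit read from the data; inconclusive means only one of the two criteria met; inactive means mean below limit and not every replicate reaching it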
Target sequence (P55789 whole entry, looked up): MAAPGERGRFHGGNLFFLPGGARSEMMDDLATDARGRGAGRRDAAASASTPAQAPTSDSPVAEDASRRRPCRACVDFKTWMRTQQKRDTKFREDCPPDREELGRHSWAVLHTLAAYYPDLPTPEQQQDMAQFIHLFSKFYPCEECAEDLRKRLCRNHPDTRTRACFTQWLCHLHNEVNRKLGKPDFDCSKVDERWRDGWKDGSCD
PfM18AAP inh-2: confirmation of Plasmodium falciparum M18 aspartyl aminopeptidase inhibitors; shares compounds with PfM18AAP inh-1; recombinant PfM18AAP, H-Glu-NHMec fluorogenic cleavage; inhibition, % at 7.35 µM; hit rate 28% among 2,400; AID 2170;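 active means mean inhibition over replicate wells above the hit cutoff set for the earlier primary screen, cut at about 29% in these data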
CTSL1 counter: Cathepsin L (human) inhibition, confirmation; 2,400 tested, under 10 active; AID 2178; inhibition, % at 5.96 µM; shares compounds with PfM18AAP inh-1; purified cathepsin L1, Z-Leu-Arg-MCA fluorescence;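 active means average inhibition across replicates above the hit cutoff set in the earlier primary screen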
Target sequence (P07711 whole entry, looked up): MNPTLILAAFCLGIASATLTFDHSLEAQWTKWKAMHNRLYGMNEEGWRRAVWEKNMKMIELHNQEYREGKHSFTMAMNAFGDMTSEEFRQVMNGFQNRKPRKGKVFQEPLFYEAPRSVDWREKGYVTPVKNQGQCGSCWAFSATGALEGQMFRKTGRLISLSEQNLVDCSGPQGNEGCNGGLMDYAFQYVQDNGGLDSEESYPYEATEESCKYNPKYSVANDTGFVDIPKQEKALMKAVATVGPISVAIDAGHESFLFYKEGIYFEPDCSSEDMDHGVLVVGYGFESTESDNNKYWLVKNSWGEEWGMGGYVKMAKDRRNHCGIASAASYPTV
Of the large screens only hits and unclear results are named; the others gave an inactive call (follow-up assays come after a bar, where shown); ! = not confirmed by another sample.

NNc1nc(-c2ccccc2)nc2sc3c(c12)CCCC3	PfM18AAP inh-1 32 | PfM18AAP inh-2 inactive | CTSL1 counter inactive
CC1(C)Cc2c(c(N3CCOCC3)nc3sc(C(N)=O)c(N)c23)CO1	PfM18AAP inh-1 43 | PfM18AAP inh-2 inactive | CTSL1 counter inactive
NS(=O)(=O)c1ccc(NNC(=O)c2sccc2Cl)cc1	PfM18AAP inh-1 52.0 | PfM18AAP inh-2 inactive | CTSL1 counter inactive
Fc1ccc(CNc2ccc(CNc3ncn[nH]3)cc2)cc1	PfM18AAP inh-1 32 (no result: Mot1-301 SUMO, ALR H2O2 inh) | PfM18AAP inh-2 inactive | CTSL1 counter inactive
Cc1nnc(NC(=O)CSc2ncc(-c3ccccc3)[nH]2)s1	none
CN1CCN(CCC(=O)N/N=C/c2ccccc2F)CC1	none
O=C(N/N=C/c1coc2ccccc2c1=O)c1ccccc1Br	PfM18AAP inh-1 36 | PfM18AAP inh-2 inactive | CTSL1 counter inactive
COC(=O)c1cccc(NC(=O)CCN2C(=O)C3CC=CCC3C2=O)c1 (configuration not stated)	none (no result: PfM18AAP inh-1, HIF act)
O=C(O)c1c[nH]c(=S)n1-c1ccc(F)cc1	PfM18AAP inh-1 51 | PfM18AAP inh-2 39 | CTSL1 counter inactive
CCOC(=O)c1cnc(SCc2nc(N)nc(Nc3ccc(C)cc3)n2)nc1N	none (no result: ALR H2O2 inh)
Cc1cc(-c2n[nH]c(=S)n2/N=C/c2c[nH]c3ccccc23)n[nH]1	none
COC(=O)C1=C(C(C)=O)C(c2ccc(C)cc2)n2nnnc2N1 (configuration not stated)	PfM18AAP inh-1 52 | PfM18AAP inh-2 inactive | CTSL1 counter inactive
CCSc1nnc(NC(=O)CSc2nnc(CNC(=O)c3ccc(OC)cc3)o2)s1	none (no result: ALR H2O2 inh)
O=C1CCCC2=C1C(c1ccc(O)c(O)c1)Nc1ccc3ncccc3c12 (configuration not stated)	PfM18AAP inh-1 78, ALR H2O2 inh 99 | PfM18AAP inh-2 78 | CTSL1 counter inactive
Cc1c(C(=O)N2CCCCC2)c(S(=O)(=O)NCCc2ccc(S(N)(=O)=O)cc2)c(C)n1C	none
COc1cc(-c2nnc(SCc3cc(=O)oc4cc(O)c(O)cc34)o2)cc(OC)c1OC	PfM18AAP inh-1 34.9 (no result: ALR H2O2 inh) | PfM18AAP inh-2 inactive | CTSL1 counter inactive
O=C(CN1CCOCC1)N/N=C/c1ccc(-c2cccc(Cl)c2Cl)o1	none
Cc1ccc(NC(=O)c2sc3nc(N4CCOCC4)c4c(c3c2N)CC(C)(C)OC4)cc1	PfM18AAP inh-1 39 | PfM18AAP inh-2 inactive | CTSL1 counter inactive
COc1ccc2sc(C)[n+](C)c2c1	PfM18AAP inh-1 43 | PfM18AAP inh-2 inactive | CTSL1 counter inactive
CC(=O)Oc1cc2oc(=O)cc(C)c2cc1OC(C)=O	PfM18AAP inh-1 47, ALR H2O2 inh 89 | PfM18AAP inh-2 75 | CTSL1 counter 19
S=c1[nH]nc(Cn2nnc3ccccc32)n1-c1ccccc1	PfM18AAP inh-1 42.5 | PfM18AAP inh-2 inactive | CTSL1 counter inactive
COc1ccc2nc(Nc3sc4c(c3C(N)=O)CCCC4)sc2c1	PfM18AAP inh-1 42.2 (no result: HIF act) | PfM18AAP inh-2 inactive | CTSL1 counter inactive
Cc1cccc(NC(=S)NNc2cccc(Cl)c2)c1	none
COc1ccc(C)cc1NC(=O)C(=O)NNC(=O)c1ccco1	none (no result: ALR H2O2 inh)
Nc1nc(Sc2ccc([N+](=O)[O-])cc2[N+](=O)[O-])n[nH]1	PfM18AAP inh-1 57 | PfM18AAP inh-2 56 | CTSL1 counter inactive
COc1cc(/C=C2\SC(=S)N(C(Cc3ccccc3)C(=O)O)C2=O)ccc1O (configuration not stated)	none (no result: ALR H2O2 inh)
Cc1ccc(C(=O)N2CCCC(Nc3ccc(C)c(C)c3)C2)c(=O)[nH]1 (configuration not stated)	none
O=C(CNC(=O)c1ccco1)OCC(=O)c1ccc([N+](=O)[O-])cc1	PfM18AAP inh-1 40, ALR H2O2 inh 99 | PfM18AAP inh-2 inactive | CTSL1 counter inactive
CCOC(=O)c1[nH]c2ccccc2c1NC(=O)c1ccc(S(=O)(=O)N(C)C)cc1	none
COc1cccc(CNC(=O)Cn2ccc3cc(S(=O)(=O)N4CCCCCC4)ccc32)c1OC	none
CC(C)c1ccccc1NCC(=O)N1CCN(Cc2ccccc2)CC1	none
Cc1ccnc(SCc2ccc(C(=O)O)cc2)n1	none
S=C(Nc1cccc(Cl)c1Cl)Nn1cnnc1	PfM18AAP inh-1 82.2 | PfM18AAP inh-2 82.2 | CTSL1 counter inactive
COc1cccc(CNC(=O)C(C(=O)NCc2cccc(OC)c2)c2ncc(C(F)(F)F)cc2Cl)c1	none
Cc1ccc(C(=O)NCC(=O)NCC(=O)OCC(=O)c2ccc([N+](=O)[O-])cc2)cc1	PfM18AAP inh-1 33 | PfM18AAP inh-2 inactive | CTSL1 counter inactive
Nc1ccc(-n2cc(-c3ccccc3)[nH]c2=S)cc1	PfM18AAP inh-1 44, ALR H2O2 inh 91 | PfM18AAP inh-2 inactive | CTSL1 counter inactive
CC12CCC(=O)N1C(C(=O)Nc1cc(C(F)(F)F)ccc1N1CCCCC1)CS2 (configuration not stated)	none (no result: PfM18AAP inh-1, ALR H2O2 inh)
O=C1CSC(=S)N1/N=C/c1c(F)cccc1F	PfM18AAP inh-1 37 (no result: ALR H2O2 inh) | PfM18AAP inh-2 inactive | CTSL1 counter inactive
Clc1ccc(-c2nnnn2-c2ccc(Cl)cc2)cc1	none
CCOC(=O)c1cnn(C)c1NC(=O)c1ccc([N+](=O)[O-])cc1	none
